This is an account of results in PubChem BioAssay AID431 (Sanford-Burnham Center for Chemical Genomics, 2006).

Molecules are shown by their SMILES. Among all 63,000 compounds or so, about 1,100 (1.7%) were called active. Only a selection was taken, and actives are over-represented in it overall. Results with a measured potency or affinity are listed apart. Values without a mark were called inactive.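 Rule for the calls: active = compounds whose percent cytotoxicity in the single-dose primary screen, scaled between solvent and toxic-drug controls, exceeds 50; inactive = the rest.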

The nature of the test: cytotoxicity in KRAS-transformed pancreatic duct cells, primary screen, cell-based, fluorescence, HTS (AID 431).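 Note: 0% = DMSO solvent wells and 100% = doxorubicin-treated wells.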 The note with it: HPDE-C7K KRASV12 cells, Alamar Blue viability, 48 h; at 10 µM; active compounds read high. (In general: Alamar Blue is a resazurin reagent that responds to reducing activity.)
With `Cc1ccc2nc(NC3=NCN(Cc4cccnc4)CN3)nc(C)c2c1`, the cytotoxicity is 5.9%.

On to `Brc1ccc2ncnc(Nc3ccc(N4CCOCC4)cc3)c2c1`, for which the cytotoxicity is -4.9%.

In the case of `COc1cc(Cl)c(S(=O)(=O)n2cnc(C)c2)cc1Cl`, the cytotoxicity was 4.1%.

As to `O=C(Nc1sc2c(c1C(=O)O)CCCCC2)c1ccco1`, the cytotoxicity is 3.9%.

`COC(=O)COc1ccc(S(=O)(=O)NCCC2=CCCCC2)cc1C`: the cytotoxicity was -19.8%.

On to `COc1ccc(N2CC(O)=C(c3nc4ccccc4s3)C2=N)cc1`, for which the cytotoxicity was 9.4%.

In the case of `Cc1onc(-c2c(F)cccc2Cl)c1C(=O)OCC(=O)NCc1ccco1`, the cytotoxicity was 0.8%.

In the case of `O=C1c2cccnc2C(O)N1Cc1cccs1` (stereo unspecified), the cytotoxicity is -24.1%.

With `COc1ccc(Cc2nc(-c3ccc(NC(=O)c4cccnc4)cc3)no2)cc1`, the cytotoxicity is 33.9%.

As to `COc1ccc(N2CCN(C(=O)CN=C3NS(=O)(=O)C(c4ccc(C)cc4)=C3C)CC2)cc1`, the cytotoxicity was -1.4%.

With `c1ccc2c(c1)oc1c(N3CCN(Cc4ccc5c(c4)OCO5)CC3)ncnc12`, the cytotoxicity is 10.1%.

On to `CC1=C(C(=O)N(C)Cc2ccccc2)C2(CCC(C)CC2)OC1=O` (stereo unspecified), for which the cytotoxicity is 1.3%.

`CC(=O)Oc1cccc2c1C(=O)c1c(OC(C)=O)cc(C(=O)O)cc1C2=O`: the cytotoxicity was 8.1%.

`Cc1sc(NC(=O)c2ccco2)c(C(c2cccnc2)N2CCN(c3ccc(F)cc3)CC2)c1C` (stereo unspecified): the cytotoxicity was 1.9%.

On to `O=C(CSC1=NCCS1)Nc1ccnc2ccccc12`, for which the cytotoxicity is -15.4%.

For `CCOC(=O)c1sc2nc(NC(=O)C3CC3)sc2c1C`, the cytotoxicity is 4.4%.

Turning to `CCOC(=O)Cn1c(CN2CC(C)OC(C)C2)nc2c1c(=O)n(C)c(=O)n2C` (stereo unspecified), the cytotoxicity is -2.5%.

As for `Cc1onc(-c2ccccc2)c1C(=O)N1CCCN(C(=O)c2c(-c3ccccc3)noc2C)CC1`, the cytotoxicity is -5.2%.

On to `CCOC(=O)N1CCC(NC(=O)c2cc(S(=O)(=O)N3CCC4(CC3)OCCO4)ccc2F)CC1`, for which the cytotoxicity was -4.2%.

On to `O=C(c1cc(-c2cccs2)on1)N1CCN(c2ccccc2)CC1`, for which the cytotoxicity was 50.8% (active).

Take `O=C(CCCN1CCOCC1)c1ccc2c(c1)OCCO2`: the cytotoxicity is -11.1%.

Consider `COc1ccccc1NC(=O)CSc1nnc(-c2ccncc2)o1`, for which the cytotoxicity is -3.6%.

On to `COc1ccc(CCN2C(=O)c3[nH]nc(-c4ccccc4O)c3C2c2cccc(O)c2)cc1OC` (stereo unspecified), for which the cytotoxicity is 63.4% (active).

Take `CC(C)Sc1nc(SCC(=O)NCc2ccco2)c2c3c(sc2n1)COC(C)(C)C3`: the cytotoxicity is 0.4%.

On to `CC1(C)COCN1S(=O)(=O)c1ccc(C(=O)Nc2nnc(-c3ccc(Cl)s3)o2)cc1`, for which the cytotoxicity was 93.6% (active).

With `c1cn2c(NC3CCCC3)c(-c3ccc(N4CCOCC4)cc3)nc2cn1`, the cytotoxicity was 7.8%.

In the case of `COc1ccccc1Nc1nc(-c2cccs2)cs1`, the cytotoxicity is 18.3%.

Take `CCc1c(C)nc2ncnn2c1NCCc1ccc(OC)c(OC)c1`: the cytotoxicity was -12.5%.

`CC1=CC(C)(C)N2C(=O)C3(C(C#N)=C(N)Oc4cc(C)oc(=O)c43)c3cccc1c32` (stereo unspecified): the cytotoxicity was -4.3%.

Turning to `CSc1nc2ccc(NS(=O)(=O)c3ccc(Cl)s3)cc2s1`, the cytotoxicity was 54.6% (active).

As for `O=C(NCc1ccccn1)Nc1ccc(Cl)c(Cl)c1`, the cytotoxicity is 1.8%.

Regarding `C=CCn1c(N)c(C(=O)OC(C)(C)C)c2nc3ccccc3nc21`, the cytotoxicity was 62.9% (active).

Regarding `Cc1cc(C)nc(SC(C)C(=O)Nc2ccc(S(N)(=O)=O)cc2)n1` (stereo unspecified), the cytotoxicity was -10.7%.

`CCOc1ccc2nc(NCCO)[nH]c2c1`: the cytotoxicity was 4.8%.

For the molecule `O=C(Nc1ccccc1C(=O)O)c1ncn[nH]1`, the cytotoxicity is -10%.

Regarding `Clc1ccc2nc(N3CCCCC3)sc2c1`, the cytotoxicity is -11.1%.

Consider `Cc1cc(OCc2nn[nH]n2)c2c(C)c(Cc3ccccc3)c(=O)oc2c1`, for which the cytotoxicity was 13.7%.

Turning to `CC1(C)Cc2c(C#N)c(N3CCN(C(=O)c4ccco4)CC3)nc(-c3ccco3)c2CS1`, the cytotoxicity is 44.2%.

`Nc1nc(F)nc2c1ncn2[C@@H]1O[C@H](CO)[C@@H](O)[C@@H]1O`: the cytotoxicity was 42.7%.

As for `COC(=O)c1sc(NC(=O)COc2ccccc2OC)nc1C`, the cytotoxicity was -10.6%.

Consider `COc1c(Br)cc(Br)cc1/C=N/n1c(C)nnc1C`, for which the cytotoxicity was 11.1%.

For `C=CCn1c(SCc2csc(C)n2)nc2sc3c(c2c1=O)CCCCC3`, the cytotoxicity is 2.5%.

In the case of `c1ccc2c(c1)[nH]c1c(NCC3CCCO3)ncnc12` (stereo unspecified), the cytotoxicity is 6.1%.

As to `CC(C)(C)Cc1nc(-c2ccccn2)no1`, the cytotoxicity was -9.1%.

`O=C(O)CSC1CC(=O)N(c2cccc(Cl)c2)C1=O` (stereo unspecified): the cytotoxicity was -10.2%.

In the case of `C=CCNc1nc(-c2sc(NC(C)=O)nc2C)cs1`, the cytotoxicity was 33%.

As for `COc1ccc(OC)c(S(=O)(=O)Nc2cc(OC)c(Cl)cc2OC)c1`, the cytotoxicity was 6.9%.

In the case of `CN(C)CCNc1nc(-c2ccco2)c2c(c1C#N)CC(C)(C)OC2`, the cytotoxicity is -0.3%.

As to `CCN(CC)C(=O)c1csc(Nc2ccc(C)cc2)n1`, the cytotoxicity was -18.4%.

Consider `O=C(Cc1cccs1)NCc1ccc2c(c1)OCO2`, for which the cytotoxicity was -5.9%.

For `CSc1nsc(SC)c1NC(=O)OCCc1ccccn1`, the cytotoxicity is -3.5%.

As to `C=CCn1c(N)c(C(=O)OC(C)CC)c2nc3ccccc3nc21` (stereo unspecified), the cytotoxicity was 24.5%.

`COc1ccc2c(c1)c1ncnc(N3CCN(Cc4ccc5c(c4)OCO5)CC3)c1n2C`: the cytotoxicity was 43.1%.

Consider `Nc1c(C(=O)N2CCCCC2)sc(=S)n1-c1ccccc1`, for which the cytotoxicity is -4.9%.

For the molecule `Cc1cccc(-n2c(CNC(=O)c3ccc(S(=O)(=O)N4CCCC4)cc3)n[nH]c2=S)c1`, the cytotoxicity was -12%.

Turning to `N#Cc1c(/N=C/c2ccco2)sc2c1CCC2`, the cytotoxicity is 0.3%.

As for `CCOC(=O)C1=C(C)NC(=O)NC1c1cn(-c2ccccc2)nc1-c1cccs1` (stereo unspecified), the cytotoxicity is 23.8%.

On to `COC(=O)c1c(C)oc(C)c(C(=O)OC)c1=O`, for which the cytotoxicity is 0.6%.

In the case of `COc1ccc(-c2cc(-c3c(O)c(OC)c4occc4c3OC)[nH]n2)cc1OC`, the cytotoxicity was 36.2%.

On to `C=CCOc1ccccc1/C=N/O`, for which the cytotoxicity is -4.8%.

For the molecule `Cc1csc2nc3ccccc3c(=O)n12`, the cytotoxicity is 2.6%.

For `COc1ccc(OC)c(S(=O)(=O)n2nnc3ccccc32)c1`, the cytotoxicity is 11.6%.

With `N=c1n(CCN2CCOCC2)c2ccccc2n1CC(O)COc1ccccc1` (stereo unspecified), the cytotoxicity is -9.7%.

In the case of `COC(=O)c1ccc2c(=O)n(CCCCCC(=O)NCc3ccccn3)c(=O)[nH]c2c1`, the cytotoxicity is 2.9%.

On to `CCC(=O)NC1(C(F)(F)F)C(=O)Nc2c1c(=O)n(C)c(=O)n2C` (stereo unspecified), for which the cytotoxicity is -2.3%.

Consider `CCOC(=O)Cc1csc(NC(=O)c2c(-c3c(F)cccc3Cl)noc2C)n1`, for which the cytotoxicity was -8.5%.

Consider `C/C=C/Cn1c(SCc2ccc(C)cc2)nc2c1c(=O)[nH]c(=O)n2C`, for which the cytotoxicity is 57.9% (active).

Regarding `FC(F)(F)c1cc(-c2ccco2)nc(NCc2ccco2)n1`, the cytotoxicity is -0.2%.

`CC1CCCCN1S(=O)(=O)c1ccc2c(c1)oc(=O)n2CC(=O)O` (stereo unspecified): the cytotoxicity was -0.1%.

As to `CN1CCN(c2nc(Nc3cccc(C(F)(F)F)c3)nc(N3CCOCC3)n2)CC1`, the cytotoxicity was 52.3% (active).

Turning to `CCc1ccc2[nH]c(=O)c(CN(CCO)C(=O)NCc3ccccc3)cc2c1`, the cytotoxicity is -4.1%.

Take `CCc1c(C)sc(NC(=O)c2cccs2)c1C(=O)OC(C)C`: the cytotoxicity is 51.6% (active).

On to `Cc1ccc2oc(=O)c3cc(C(=O)N4CCN(C(=O)c5ccco5)CC4)sc3c2c1`, for which the cytotoxicity is 11%.

Consider `COc1ccc(-c2nnc(SCC(=O)Nc3sc4c(c3C#N)CCC4)n2CC2CCCO2)cc1` (stereo unspecified), for which the cytotoxicity is -1.4%.

As to `CCCCCCCC(=O)OCC(=O)[C@@]1(O)CC[C@H]2[C@@H]3CCC4=CC(=O)CC[C@]4(C)[C@H]3[C@@H](O)C[C@@]21C`, the cytotoxicity is -2.2%.

Regarding `c1ccc(-c2oc3ncnc(NCCCN4CCOCC4)c3c2-c2ccccc2)cc1`, the cytotoxicity is 59.8% (active).

As for `O=C(NC1CCCC1)C(c1cccs1)N(C(=O)c1ccno1)c1ccccc1` (stereo unspecified), the cytotoxicity is 2.6%.

`O=c1c(C=NCCCn2ccnc2)c(-c2ccccc2)[nH]n1-c1nc2ccccc2s1`: the cytotoxicity is 63.3% (active).

Regarding `COc1ccc(Nc2nc(-c3sc(N)nc3C)cs2)cc1`, the cytotoxicity is 58% (active).

`CC1CCCN(c2nc3ccccc3nc2C(C#N)S(=O)(=O)c2ccccc2)C1` (stereo unspecified): the cytotoxicity was 47.8%.

Regarding `COC(=O)c1ccc(C(=O)OC)c(NC(=O)CSc2nc(-c3ccco3)cc(C(F)(F)F)n2)c1`, the cytotoxicity is -21.1%.

`COc1ccc(C(=O)CSc2nnc(-c3ccccn3)n2Cc2ccco2)cc1`: the cytotoxicity is 5%.

As to `Cc1[nH]c(-c2ccco2)nc1C(=O)O`, the cytotoxicity was 1.6%.

`CN1CCN(c2ncnc3c2[nH]c2ccc(F)cc23)CC1`: the cytotoxicity was 5.5%.

Consider `O=C(CN1CCN(c2ccc(Cl)cc2)CC1)Nc1ccc(F)c(F)c1`, for which the cytotoxicity was -4.6%.

On to `O=C(Nc1cc(C(F)(F)F)ccc1N1CCOCC1)c1c(F)c(F)c(F)c(F)c1F`, for which the cytotoxicity was 69.9% (active).

Turning to `CN(C)CCCNc1ncnc2c1cnn2-c1ccccc1`, the cytotoxicity is 0.7%.

Take `C=CCn1c(N)nc2ccccc21`: the cytotoxicity is -9.7%.

As for `CCN=C(Nc1ccc2c(c1)OCO2)SC1CC(=O)N(c2ccccc2F)C1=O` (stereo unspecified), the cytotoxicity was -6%.

Regarding `CCn1c(SCC(=O)NCc2ccco2)nc2c1c(=O)n(C)c(=O)n2C`, the cytotoxicity was -20.9%.

On to `COc1ccccc1N1CCN(CCC(=O)Nc2ccc3c(c2)OCO3)CC1`, for which the cytotoxicity was 7.5%.

For the molecule `O=C(Nc1cccc(NC(=O)N2CCN(c3ccccc3)CC2)c1)N1CCN(c2ccccc2)CC1`, the cytotoxicity is 61.3% (active).

Turning to `C/C=C(/C(=C/C)c1ccc(O)cc1)c1ccc(O)cc1`, the cytotoxicity is 111% (active).

Consider `COc1ccc(CC(=O)Nc2cccc(-c3nnc(-c4ccc(C)cc4)o3)c2)cc1OC`, for which the cytotoxicity was 18.8%.

Turning to `O=C(CN1CCc2ccccc2C1)Nc1ccccc1N1CCCCCC1`, the cytotoxicity was 62.4% (active).

`O=c1c(-c2ccccc2)coc2c(CN3CCCC3)c(O)ccc12`: the cytotoxicity is -6.5%.

Turning to `O=C(CCCCCn1c(SCc2ccncc2)nc2ccccc2c1=O)NCc1ccco1`, the cytotoxicity was 9.3%.

Consider `Cn1nc(-c2ccc(Cl)cc2)c2cc(C(=O)NCCCN3CCOCC3)sc21`, for which the cytotoxicity is 9.2%.

In the case of `Cc1cc(=O)[nH]c2ccccc12`, the cytotoxicity is -5.7%.

For the molecule `O=C(COc1ccc(Cl)cc1Cl)NCCCn1ccnc1`, the cytotoxicity was 1.3%.

Regarding `CCn1c(C(=O)NCc2ccccn2)cc2sccc21`, the cytotoxicity was -5.6%.
